D1 antag – antagonists of human D1 dopamine receptor; activity change, negative = inhibition, % at 10 µM; 360,000 compounds, 3.2% hits; P21728; AID 504652; HEK293 TREx D1 cells, calcium flux, dopamine EC80; stronger effect = lower value; in the data active = activity change below about -30%; also: % is scaled to controls: 0 for no effect and ±100 for the full control effect
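Calcium flux readout: force-coupled, inducible Hek293 Trex D1 line, cells induced overnight at 30 C with tetracycline, dye-loaded 30–90 min at RT. Antagonism scored against EC80 dopamine challenge given 180 s after compound.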
D1 potentiator – potentiators of human D1 dopamine receptor; 360,000 compounds, 0.036% hits; HEK293 TREx D1 cells, calcium flux, dopamine EC20 potentiation; potentiation, % at 10 µM; AID 504651; P21728; in the data active = potentiation above about 30%; also: 0% is about no effect
D3 antag – antagonists of human D3 dopamine receptor. P35462. D3R cells, DiscoveRx beta-arrestin luminescence, antagonist mode; stronger effect = lower value. max response, negative = inhibition, %. 360,000 compounds, 2.5% hits; in the data active = max response below about -50%; inconclusive = no clear call, values can overlap the other calls; also: % is scaled to controls: 0 for no effect and ±100 for the full control effect
Target sequence (P35462 whole entry, looked up): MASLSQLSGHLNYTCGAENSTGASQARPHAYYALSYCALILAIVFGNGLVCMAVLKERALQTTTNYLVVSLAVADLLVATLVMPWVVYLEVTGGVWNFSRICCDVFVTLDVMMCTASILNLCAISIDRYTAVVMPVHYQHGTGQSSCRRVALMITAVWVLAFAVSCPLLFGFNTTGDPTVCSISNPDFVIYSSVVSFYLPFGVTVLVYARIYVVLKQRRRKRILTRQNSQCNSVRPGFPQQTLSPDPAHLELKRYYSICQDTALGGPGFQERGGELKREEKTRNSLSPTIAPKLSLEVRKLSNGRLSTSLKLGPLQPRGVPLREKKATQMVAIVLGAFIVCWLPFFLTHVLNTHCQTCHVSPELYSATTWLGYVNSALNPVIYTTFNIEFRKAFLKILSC
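Cells expressing the human receptor were seeded at 1500 cells/well, incubated overnight at 37 degrees C in 5% CO2, then exposed to library compounds with dopamine controls for 90 minutes at 37 degrees C before luminescent detection.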
D1 ag – activates the human D1 dopamine receptor; HEK293 T-REx D1 cells, calcium flux, agonist mode; activation, % at 2 µM; 360,000 compounds, 1% hits; in the data active = activation above about 30%; also: 0% is about no effect
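Tetracycline-induced HEK293 TREx D1 cells, force-coupled to calcium signalling, were dye-loaded with a no-wash calcium kit. Compound was pin-added after a 10 s baseline. Fluorescence was read kinetically at 1 cycle/s for 180 s, with calcium rises flagged as agonism.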
DRD3 agonist – activates the human D3 dopamine receptor | P35462 | D3R DiscoveRx beta-arrestin cells, luminescence, 90 min | max activation, % | 410,000 compounds, 0.58% hits; in the data active = max activation above about 30%; also: 0% is about no effect
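Agonist mode: compounds and dopamine controls were applied to plated cells for 90 min at 37 degrees C after an overnight attachment at 1500 cells/well. Luminescent read-out followed 30 - 60 minutes at room temperature with DiscoveRx detection reagent.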
BCR signal inh – inhibitors of chronic active B-cell receptor signaling; ABC-DLBCL IkBa-CBG/CBR reporter, luminescence ratio, 4 h; Potency, µM (series often up to 46.1 µM), for inactives: at the top dose activity change, negative = inhibition, most hits filed as inhibitors; 340,000 compounds, 0.05% hits; active = well fitted inhibition curve with a large enough effect in the signal ratio, with a control signal flat, not every such curve was filed as active; inconclusive = small, poorly fitted or top-dose-only effect, or effect the other way, or a change in a side signal; the % refers to the signal ratio;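 also: potency is read from the fitted curve at half-maximal effect; plate controls were basal doxycycline-induced cells for no effect and cells given 10 µM MG132 for full effect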
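Doxycycline induced both beetle luciferases in TMD8 lymphoma cells; IKK-driven degradation limits the IkappaBalpha-fused green signal, while red luminescence normalises for cell number and nonspecific effects. Compounds tested up to 46 uM, 4 hrs.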
* marks the source's active call; other numbers are inactive results; ? = inconclusive; . = no result given; ! = repeats disagree. Hits are enriched below; roughly 6% of the tested compounds scored in any of these assays.

SMILES | D1 antag | D1 potentiator | D3 antag | D1 ag | DRD3 agonist | BCR signal inh
Cc1noc(C)c1C(=O)Nc1nc(-c2ccccc2Cl)cs1 | -25.1 | -5.2 | 28.2 | 2.1 | 12.8 | 15.0%
COc1ccc(N2CC(NC(=O)Cc3cccs3)CC2=O)cc1 (stereo not given) | . | -2.5 | . | -4.6 | -23.9 | ?
O=C(O)c1cc2nc3c(c(C(F)(F)F)n2n1)CCCC3 | -24.3 | -3.8 | 5.5 | 1.8 | 1.0 | -7.5%
CC1=C(c2ccc(C)c(C)c2)S(=O)(=O)N=C1N1CCC(C(=O)NC(C)Cc2ccco2)CC1 (stereo not given) | -32.2* | -2.0 | . | 0.4 | -3.0 | .
CCCCCc1cc(=O)oc2c(C(CCN3CCN(c4ccccc4)CC3)c3ccc(N(C)C)cc3)c(OC)cc(OC)c12 (stereo not given) | -27.0 | -5.0 | -51.7* | 2.8 | -44.9 | -2.0%
CC1C(=O)N(Cc2cn(Cc3ccco3)nn2)CCS(=O)(=O)N1Cc1ccc(-c2ccc(F)cc2Cl)cc1 (stereo not given) | . | . | -13.0 | . | 5.3 | .
COc1ccc(-c2[nH]c(-c3ccc(F)cc3)nc2SCC(=O)Nc2ccc(OC)c(OC)c2)cc1 | 7.3 | 0.4 | . | 0.1 | -7.8 | .
CCO[C@@H]1OC(C(N)=O)=C[C@H](c2ccc3c(c2)OCO3)[C@H]1CCCO | -33.9* | 2.5 | -18.2 | -5.0 | 2.1 | -2.8%
COc1ccc(Br)cc1CNC(=O)C1CCCN(S(=O)(=O)N2CC(C)CC(C)C2)C1 (stereo not given) | -32.6* | -3.5 | 12.2 | 4.1 | 3.5 | -5.1%
Cn1c(=O)[nH]c(=O)c2c1nc(SCC(O)CO)n2Cc1ccccc1Cl (stereo not given) | -64.0* | -3.2 | -18.0 | 0.8 | -8.9 | ?
Cc1ccc2cccc(NC(=O)c3ccc(-c4cc(Cl)ccc4Cl)o3)c2n1 | -7.4 | 0.0 | . | 1.2 | -6.3 | .
Cc1cccc(N2CCN(CC3CCCCC3)CC2)c1C | 35.5 | 3.1 | -97.5* | 1.1 | -24.3 | 5.8%
CCc1nc2ccc(C(=O)NCc3ccccc3OC)cn2c1N(C=O)CCC(C)C | . | . | 1.0 | . | 5.0 | .
NC(COCc1ccccc1)c1csc(Nc2ccc(C(=O)c3ccccc3)cc2)n1 (stereo not given) | . | . | 29.3 | . | 6.3 | .
CCN(CC)S(=O)(=O)c1cc([N+](=O)[O-])ccc1NNC(=O)Nc1ccc(Cl)c(Cl)c1 | -26.8 | -11.6 | -83.7* | 8.5 | -7.1 | ?
COc1ccc(C2=NN(C(=O)COc3ncnc4ccccc34)C(c3ccco3)C2)cc1 (stereo not given) | -4.5 | -2.9 | -20.5 | -0.3 | -6.9 | -1.8%
CCCCCc1nn2cc(-c3ccccc3)nc2s1 | -8.9 | -0.6 | . | 0.3 | 37.2* | .
COCCNCCOCCOc1ccc(Cl)c(C)c1 | . | -3.1 | -51.8* | 32.0* | -20.2 | ?
CCOc1ccc(-c2c(C)nn3c(C)c(C(=O)NCc4cccc(OC)c4)cnc23)cc1OCC | -28.9 | -8.6 | . | 9.4 | 6.9 | .
CCCCCn1c(CN2CCN(c3ccc(OC)cc3)CC2)nc2c1c(=O)[nH]c(=O)n2C | 2.0 | -1.2 | . | -0.5 | -17.3 | .
C=CC[C@@H]1Cc2c(Br)ccc(Br)c2[C@@H](CC=C)N1 | 2.5 | 0.1 | 3.6 | 0.6 | 32.1* | 2.1%
O=C(C=Cc1ccccc1)c1cccs1 | . | . | -2.5 | . | 4.2 | .
CCOC(=O)C1CCN(S(=O)(=O)c2cccc3nonc23)CC1 | -6.1 | -1.1 | 2.4 | 4.1 | -2.6 | 0.3%
COc1ccc(/C=C2\SC(c3ccc(C)cc3)=NC2=O)cc1OC | -6.1 | -4.5 | 3.6 | 53.4* | -8.6 | ?
Cc1cn([C@H]2C[C@H](O)[C@@H](CNCC3=Cc4cc(O)ccc4OC3)O2)c(=O)[nH]c1=O | . | . | ? | . | 39.1* | .
SMILES | D1 antag | D1 potentiator | D3 antag | D1 ag | DRD3 agonist | BCR signal inh
CCc1nnc(NC(=O)CCC(=O)N2CCN(CCOc3ccc(C)cc3)CC2)s1 | 2.7 | -1.6 | 0.1 | 0.6 | 45.3* | -0.2%
Cc1c(CC(=O)N2CCC(C(N)=O)CC2)c(=O)oc2cc3c(cc12)CCC1(CCCCC1)O3 | -6.0 | -2.0 | 73.7 | 1.9 | 45.0* | -13.3%
CCOC(=O)N1CCN(c2ccc(S(=O)(=O)N(Cc3ccccc3)Cc3ccccc3)cn2)CC1 | -31.4* | -6.2 | 16.8 | 27.1 | 3.2 | 0.2%
Cc1ccc(NC(=O)c2ccc(CN3CCc4ccccc4C3)cc2)cc1 | -32.9* | -4.0 | -85.1* | 3.7 | -11.3 | -0.5%
O=C(Oc1ccc(Cl)c2cccnc12)c1cccc([N+](=O)[O-])c1 | 2.5 | -1.1 | -72.2* | 2.2 | -26.0 | ?
CCOC(=O)C(C)Sc1snnc1C (stereo not given) | . | . | -9.9 | . | -4.3 | .
CCOc1cccc(C2c3c(oc4ccc(F)cc4c3=O)C(=O)N2CCc2ccc(OC)cc2)c1 (stereo not given) | -30.3* | -6.5 | . | -0.1 | 0.2 | .
CC[C@H](C)[C@H]1CNC(=S)N1CC1CCN(CC2CCC(C)CC2)CC1 (stereo not given in full) | . | . | -103.8* | . | -50.9 | .
Cn1c(=O)n(C)c2cc(/C=C(/C#N)C(=O)NCc3ccco3)ccc21 | 2.9 | -3.2 | -2.7 | -0.6 | -4.2 | -6.4%
COc1ccc(OCC(=O)Nc2nc(-c3ccc(Br)cc3)ns2)cc1 | -29.1 | -1.2 | . | 0.6 | 10.3 | .
Cc1ccccc1-c1noc(-c2ccccc2C(=O)NCc2ccco2)n1 | 1.2 | -4.3 | -6.4 | 12.2 | 4.6 | ?
OC1CCCN(C(=S)NCc2ccccc2)C1 (stereo not given) | . | 0.2 | -73.2* | -2.1 | -1.6 | 1.3%
CN(C)CCCN1C(=O)c2cccc3c(Br)ccc(c23)C1=O | 25.7 | 3.4 | -19.1 | 8.4 | 2.9 | ?
CN1CCN(C(=S)c2ccc(Cl)cc2)CC1 | 3.2 | 4.9 | -86.9* | 1.1 | -0.4 | 3.3%
Cc1ccccc1OCC(=O)N/N=C/c1ccc(N(C)C)cc1 | 0.6 | -5.0 | 0.7 | 1.5 | -5.0 | -18.5%
COc1ccc(Cl)cc1NC(=O)Cn1c(=O)c(-c2ccccc2NC(C)=O)nc2ccccc21 | 1.3 | -3.6 | . | 0.9 | -16.2 | .
CN1CCN(c2nc(NCCOC34CC5CC(CC(C5)C3)C4)nc(OCC(F)(F)F)n2)CC1 | -3.3 | 1.1 | -60.7* | -1.8 | -12.9 | ?
CCC(=O)N1CCC1(C)C(=O)Nc1cccc2c1CCCC2 (stereo not given) | . | . | 13.4 | . | 2.5 | .
COc1cc(CN2CCCCC2)ccc1OCc1ccccc1 | 1.1 | -7.0 | 22.4 | 8.8 | -15.8 | -0.1%
O=C(c1ccccc1)c1ccccc1C(=O)N1CCOCC1 | 7.4 | -3.9 | 14.2 | 1.6 | 3.4 | 0.1%
CC(C)NC(=O)CSc1nnc(C2CC2)n1-c1ccccc1 | -0.9 | -2.1 | -50.9* | 1.2 | 4.4 | -2.8%
